Laboratory results from PubChem BioAssay (Tox21).
Records with an inconclusive call do not appear. Active and inactive are the calls of the source. Unless noted, calls come from the whole dose curve; as a rule, active = well fitted curve in the direction sought with a large enough effect in the repeat runs; inconclusive = weak or mixed curves; inactive = no such curve, though single readings can be large; an effect the other way counts as inactive or inconclusive.

Tests used:
[1] = qHTS assay for small molecules that induce genotoxicity in human embryonic kidney cells expressing luciferase-tagged ATAD5 (AID 651632); note: nearly all actives have a fitted effect of over 15% in size; note: potency is the fitted concentration of half-maximal effect
Summary of the method: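 HEK293T cells carrying a luciferase reporter tagged to ATAD5 were exposed to compound or DMSO vehicle for 16 hr at 37C, 5% CO2. Amplite was added, and after 30 min at room temperature luciferase activity was read as a marker of ATAD5 induction.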

[2] = qHTS assay for small molecules that induce genotoxicity in human embryonic kidney cells expressing luciferase-tagged ATAD5 - cell viability (AID 651634; calls by dose curve; note: nearly all actives have a fitted effect of over 25% in size)
Summary of the method: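 HEK293T cells expressing luciferase-tagged ATAD5 were exposed to compound or DMSO for 15.5 hr at 37C, 5% CO2. Viability was then read as live-cell protease activity by CellTiter-Fluor fluorescence after 30 min at 37C.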

[3] = qHTS assay for small molecule disruptors of the mitochondrial membrane potential (AID 720635); note: potency is the fitted concentration of half-maximal effect
Summary of the method: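 Mitochondrial membrane potential tracked with Mito-MPS dye, red aggregates (ex 540/em 590 nm) against green monomers (ex 490/em 535 nm). Compound treatment 1 hr at 37C, dye 30 min in HepG2.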

[4] = qHTS assay to test for compound auto fluorescence at 590 nm (red) in HepG2 cells (AID 720674)
Summary of the method: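 Red autofluorescence (Ex/Em 540/590 nm, Rose Bengal sodium equivalents) was measured in HepG2 cells, 2,000 per well in MEM plus 10% FBS, plated overnight at 37 C. Readings were taken 1 hr after adding 23 nL compound or DMSO, at 37 C and 5% CO2.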

[5] = qHTS assay to test for compound auto fluorescence at 535 nm (green) in HepG2 cells (AID 720675)
[6] = qHTS assay to test for compound auto fluorescence at 460 nm (blue) in HEK293 cells (AID 720678)
Summary of the method: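 Cells were seeded and left to adhere for 4-5 hr at 37C. Compounds were then pin-transferred. After an overnight incubation at 37C under 5% CO2, intrinsic fluorescence at 405/460 nm was measured and referenced to triamterene.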

[7] = qHTS assay to test for compound auto fluorescence at 590 nm (red) in HEK293 cells (AID 720679)
Summary of the method: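 Each well held 2,000 HEK293 cells in medium containing 10% dialyzed FBS. Following 4-5 hr attachment at 37C, 23 nL test compound or DMSO was added; plates sat overnight, and red fluorescence (540/590nm) was recorded.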

[8] = qHTS assay for small molecule disruptors of the mitochondrial membrane potential - cell viability (AID 720634; calls by dose curve; note: nearly all actives have a fitted effect of over 20% in size; note: potency is the fitted concentration of half-maximal effect)
Summary of the method: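 HepG2 cells seeded overnight at 37 C, then exposed to compound or DMSO for 1 hr at 37 C, 5% CO2. m-MPI dye added, then CellTiter-Glo for 30 min at room temperature; viability read as ATP luminescence.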

[9] = qHTS assay for small molecule agonists of the p53 signaling pathway - cell viability (AID 651633; calls by dose curve;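 note: p53RE-bla HCT reporter cells with a stable beta-lactamase p53 reporter; series mostly up to about 83 µM; nearly all actives have a fitted effect of over 30% in size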)
Summary of the method: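 Viability counter-read: CellTiter-Glo luminescence (30 min, room temperature) in the same p53RE-bla plates. These plates had been exposed to compounds for 16 h at 37 C.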
% is set by controls: 0 for no effect and ±100 for the full control effect.

O=C(O)c1cccc(-c2noc(-c3ccccc3F)n2)c1
inactive: Potency [2] | Potency [3] | outcome [4] | outcome [5] | Potency [6] | outcome [7]
active: Potency [1] 0.0237 µM

CN(C(=O)CN(CCO)CC(=O)N(C)C(C)(C)Cc1ccccc1)C(C)(C)Cc1ccccc1
inactive: Potency [1] | Potency [2] | Potency [8] | fluorescence, relative to Rose Bengal [4] -0.825% [at 18.6 µM] | fluorescence, % of fluorescein control [5] -0.0053% [at 18.6 µM] | fluorescence, % of fluorescent control [7] 0.0938% [at 18.6 µM]

OC[C@H]1O[C@@H](n2cnc3c(=S)nc[nH]c32)[C@H](O)[C@@H]1O
inactive: Potency [1] | Potency [8] | outcome [4] | outcome [5] | Potency [6] | outcome [7]
active: Potency [3] 0.211 µM

CCCCCCCCC(CCCCCC)C(=O)O (stereo unspecified)
inactive: Potency [1] | Potency [8] | outcome [4] | outcome [5] | Potency [6] | outcome [7]

CCCCCCCCOc1ccc(C(=O)O)cc1
inactive: Potency [8] | outcome [4] | outcome [5] | Potency [6]

CN1CCCC(CC2c3ccccc3Sc3ccccc32)C1 (stereo unspecified)
inactive: Potency [2] | Potency [8] | fluorescence, relative to Rose Bengal [4] 0.272% [at 18.6 µM] | fluorescence, % of fluorescein control [5] -0.0795% [at 18.6 µM] | fluorescence, % of triamterene [6] 0.136% [at 18.6 µM] | fluorescence, % of fluorescent control [7] -0.0119% [at 18.6 µM]

CN1C(=O)c2ccccc2C1=O
inactive: Potency [9] | Potency [8] | outcome [4] | outcome [5] | Potency [6] | outcome [7]

Cc1ccccc1N=C(N)Nc1ccccc1C
inactive: Potency [9] | Potency [2] | Potency [8] | outcome [4] | outcome [5] | Potency [6]

C[C@@H]1CN(CCCn2c3ccccc3c3ccccc32)C[C@H](C)N1
inactive: Potency [1] | Potency [8] | outcome [4] | outcome [5] | Potency [6] | outcome [7]

CCCCC(CC)COP(=O)(O)O (stereo unspecified)
inactive: Potency [1] | Potency [2] | outcome [4] | outcome [5] | Potency [6] | outcome [7]

Cc1ccc2c(Br)cc(Br)c(O)c2n1
active: Potency [1] 23.7 µM | Potency [3] 23.7 µM
inactive: Potency [8] | outcome [4] | outcome [5] | outcome [7]

Cc1cccc(O)c1N
inactive: Potency [9] | Potency [8] | outcome [4] | outcome [5] | Potency [6] | outcome [7]

Brc1cc(Br)c(Oc2cc(Br)c(Br)cc2Br)cc1Br
inactive: Potency [1] | Potency [2] | Potency [8] | outcome [5] | Potency [6]

Nc1nc2ccc([N+](=O)[O-])cc2s1
inactive: Potency [1] | Potency [8] | outcome [4] | outcome [5] | Potency [6] | outcome [7]
active: Potency [3] 4.33 µM

O=C(/C=C/c1ccccc1)OCCc1ccccc1
inactive: Potency [2] | Potency [8] | outcome [4] | outcome [5]

O=C(O)CCc1nc(-c2ccccc2)c(-c2ccccc2)o1
inactive: Potency [8] | Potency [3] | outcome [5] | Potency [6] | outcome [7]

Oc1ccc(Cl)c2cccnc12
inactive: Potency [9] | Potency [2] | Potency [8] | outcome [4] | outcome [5] | Potency [6] | outcome [7]
active: Potency [3] 11.9 µM

CC(=O)NC1(c2cccc(F)c2)CCN(CC[C@@]2(c3ccc(Cl)c(Cl)c3)CN(c3ccccc3)C(=O)CO2)CC1
inactive: Potency [1] | Potency [8] | outcome [4] | outcome [5]

O=C1Cc2ccccc2N1c1c(Cl)cccc1Cl
inactive: Potency [1] | Potency [2] | outcome [4] | outcome [5] | outcome [7]

C=CCc1ccccc1OCC(O)CNC(C)C (stereo unspecified)
inactive: Potency [2] | Potency [8] | outcome [4] | outcome [5] | Potency [6] | outcome [7]

c1ccc2c(c1)CCc1ccccc1N2
active: Potency [8] 54.8 µM | Potency [3] 19.4 µM
inactive: Potency [9] | Potency [2] | outcome [4] | outcome [5] | Potency [6] | outcome [7]

CCCCCCCCCCCCCCN(CCO)CCO
inactive: Potency [1] | Potency [2] | Potency [8] | outcome [5] | Potency [6] | outcome [7]

CCOc1cccc(-n2cc(C(=O)N3CCN(c4cc(C(=O)O)c5ccccc5c4)CC3)nc2-c2ccc(C)cc2)c1
inactive: Potency [1] | Potency [8] | outcome [4] | outcome [5] | Potency [6] | outcome [7]

OCCN1CCN(CCCN2c3ccccc3Sc3ccc(Cl)cc32)CC1
inactive: Potency [1] | Potency [2] | Potency [8] | fluorescence, relative to Rose Bengal [4] 0.837% [at 18.6 µM] | fluorescence, % of fluorescein control [5] 0.0508% [at 18.6 µM] | fluorescence, % of triamterene [6] -0.38% [at 18.6 µM] | fluorescence, % of fluorescent control [7] -0.0409% [at 18.6 µM]

CN1CC(=O)N2[C@H](c3ccc4c(c3)OCO4)c3[nH]c4ccccc4c3C[C@@H]2C1=O
inactive: Potency [1] | Potency [2] | Potency [8] | outcome [4] | outcome [5] | Potency [6] | outcome [7]

O=C1c2ccccc2C(=O)N1CCc1noc(-c2ccc(CN3CCCCCC3)s2)n1
inactive: Potency [9] | Potency [8] | outcome [4] | outcome [5] | Potency [6] | outcome [7]

COC(=O)CS
inactive: Potency [2] | Potency [8] | Potency [3] | outcome [4] | outcome [5] | Potency [6] | outcome [7]

CC1(C)O[C@@H]2C[C@H]3[C@@H]4C[C@H](F)C5=CC(=O)C=C[C@]5(C)[C@H]4[C@@H](O)C[C@]3(C)[C@]2(C(=O)CO)O1
inactive: Potency [2] | Potency [8] | fluorescence, relative to Rose Bengal [4] 0.174% [at 18.6 µM] | fluorescence, % of fluorescein control [5] -0.107% [at 18.6 µM] | fluorescence, % of triamterene [6] -0.229% [at 18.6 µM] | fluorescence, % of fluorescent control [7] -0.713% [at 18.6 µM]

CCOc1ccccc1O[C@H](c1ccccc1)[C@H]1CNCCO1
inactive: Potency [9] | Potency [2] | Potency [8] | outcome [4] | outcome [5] | outcome [7]

O=C1C(=O)c2ccccc2C(O)=C1C1CCC(c2ccc(Cl)cc2)CC1 (stereo unspecified)
inactive: Potency [2] | Potency [8] | fluorescence, relative to Rose Bengal [4] -0.463% [at 18.6 µM] | fluorescence, % of fluorescein control [5] -0.0011% [at 18.6 µM] | fluorescence, % of triamterene [6] 0.0437% [at 18.6 µM] | fluorescence, % of fluorescent control [7] 0.421% [at 18.6 µM]

Cc1cc(O)ccc1O
inactive: Potency [8] | Potency [3] | outcome [4] | outcome [5] | outcome [7]

O=C(OC(=O)c1ccccc1)c1ccccc1
inactive: Potency [9] | Potency [2] | Potency [8] | Potency [3] | outcome [4] | outcome [5] | Potency [6] | outcome [7]

CC(=O)N/N=C/c1ccc([N+](=O)[O-])o1
inactive: Potency [1] | Potency [2] | Potency [8] | outcome [4] | outcome [5] | Potency [6] | outcome [7]

C=C1CCC2CC1C2(C)C (stereo unspecified)
inactive: Potency [9] | Potency [2] | outcome [4] | outcome [5] | outcome [7]

CCCCC(CC)CN (stereo unspecified)
inactive: Potency [1] | Potency [2] | outcome [4] | outcome [5] | Potency [6] | outcome [7]

c1ccc2sc(SN(C3CCCCC3)C3CCCCC3)nc2c1
inactive: Potency [2] | outcome [4] | outcome [5] | Potency [6] | outcome [7]

CC1(C)[C@H](C(=O)O)N2C(=O)C[C@H]2S1(=O)=O
inactive: Potency [8] | Potency [3] | outcome [5] | Potency [6]
